Test results as given in PubChem BioAssay.

Assay: Plasmodium falciparum growth inhibition, primary screen, strain 3D7, DAPI fluorescence, 100 nL (AID 1184);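 also: parasites grown inside human red blood cells in medium with human serum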
Conditions: P. falciparum 3D7 growth, 3 d, higher = more signal
COC(=O)[C@@H]1N=C(c2ccc(OCCCO)cc2)O[C@@H]1c1ccccc1N=[N+]=[N-] gave a z-score of -1.43. CCOC(=O)C1=CC[C@H]2C(=O)N(CC)C(=O)[C@@H]12 gave a z-score of -0.239. In the case of C=C(/C(=C/C[C@H](OC(C)=O)c1ccc(OCCO)cc1)c1cnc2ccccc2c1)C(C)C, the z-score is reported as -2.99. N#Cc1ccc(NN2C(C(O)c3cc(C(F)(F)F)cc(C(F)(F)F)c3)C=CC3C(=O)N(c4ccccc4)C(=O)C32)cc1 (stereo not drawn) gave a z-score of -0.496. In the case of COCCOC(=O)N1C(=O)[C@@]2(c3cc(C#CCNC(N)=O)ccc31)[C@H](c1ccccc1OCCO)N1[C@H](c3ccccc3)[C@H](c3ccccc3)OC(=O)[C@H]1[C@@H]2C(=O)N1CCN(c2ncccn2)CC1, the z-score is reported as -2.09. In the case of CC(C)[Si]1(C(C)C)O[C@@H](c2ccccc2)c2cc(C3CC3)nc(-c3ccccc3)c21, the z-score is reported as 0.0193. For COc1ccc([Si](C)(C)[C@@H]2[C@@H](CC(=O)N3CCC[C@H]3CO)O[C@]3(C(=O)N(Cc4cccc(N5CCC5=O)c4)c4ccccc43)[C@H]2C)cc1, the z-score was -0.744. Work on CN(C)c1ccc(C(O)C2C=CC3C(=O)N(c4ccccc4)C(=O)C3N2Nc2ccccc2F)cc1 (stereo not drawn) yielded a z-score of -0.0341. With CCCCCN1CC=CC23O[C@@H]4C=CCOC(=O)[C@@H]4[C@H]2C(=O)N(CCCCCCO)[C@@H]3C1=O (stereo partly drawn) the z-score was -0.658. For CC(C)(C)OC(=O)CC[C@]1(C(N)=O)COC(c2ccc(OCCCO)cc2)=N1, the z-score was 0.0099. For CC(C)(C)OC(=O)CC[C@]1(C(=O)NCc2ccccc2)N=C(c2ccc(OCCCO)cc2)O[C@H]1c1ccccc1, the z-score was -1.58. Work on COc1ccc(CCNC(=O)[C@@H]2c3ccccc3C(=O)N(c3ccc(C)cn3)[C@H]2c2ccc(CO)cc2)cc1 yielded a z-score of -0.183. In the case of CC1CC/C=C\[C@H]2OC34C=CCN(Cn5nnc6ccccc65)C(=O)[C@H]3N(CCO)C(=O)[C@@H]4C2C(=O)O1 (stereo partly drawn), the z-score is reported as -0.611. C[N+](C)(C)CCCCCCNC(=O)[C@@H]1C[C@@H]2C(=O)N3CCC[C@H]3C(=O)N2[C@@H]1c1cccc(OCCO)c1 showed a z-score of -0.204. With CN1C(=O)[C@@]2(CCC(=O)OC(C)(C)C)N=C(c3ccc(OCCCO)cc3)O[C@H]2c2ccccc21 the z-score was -2.1. Work on COCC1=C2[C@@H](CCc3ccccc3)OB(O)C[C@@H]2n2c(=O)n(-c3ccccc3)c(=O)n2C1 yielded a z-score of 1.25. CCCCC(=C=CC[C@H](O)c1ccccc1OCCO)C[C@H](O)COCc1ccccc1 gave a z-score of -1.21. Molecule COCCOC(=O)N1C(=O)[C@@]2(c3cc(C#CCNC(N)=O)ccc31)[C@H](c1ccc(O)cc1)N1[C@H](c3ccccc3)[C@H](c3ccccc3)OC(=O)[C@H]1[C@@H]2C(=O)N1CCCCCCC1 has a z-score of -0.0743. In the case of CC(C)NC(=O)[C@@H]1c2ccccc2C(=O)N(CC23CC4CC(CC(C4)C2)C3)[C@H]1c1ccc(CO)cc1, the z-score is reported as -1.84. For CCCC[C@@H]1C[C@H]1[C@@H](NS(=O)(=O)c1cccc2cccnc12)c1ccc(-c2ccccc2)cc1, the z-score was -0.299. With CC(C)N1CC=CC23O[C@@H]4C=CCCOC(=O)C4[C@H]2C(=O)N(CCCCCCO)[C@@H]3C1=O (stereo partly drawn) the z-score was 0.0012. In the case of CC(C)=C1C(=O)C(c2ccccc2)=C2CN3C(=O)N(CCc4ccccc4)C(=O)[C@]3(Cc3ccc(F)cc3)[C@H]21, the z-score is reported as -0.418. CO[C@H]1O[C@H](CO)[C@@H](OC(=O)Nc2ccc(C#N)cc2)[C@H](OC(=O)c2cc3ccccc3[nH]2)[C@H]1OC(=O)c1cc2ccccc2[nH]1 gave a z-score of -1.96. [N-]=[N+]=NCc1ccccc1[C@@H]1OC(c2ccc(OCCCO)cc2)=N[C@]1(Cc1ccccc1)C(=O)N1CCOCC1 showed a z-score of -2.33. Molecule CC(C)c1ccc(NN2C(C(O)c3ccc4c(c3)OCO4)C=CC3C(=O)N(c4ccccc4)C(=O)C32)cc1 (stereo not drawn) has a z-score of -0.121. For COCC(=C=CC[C@@H](O)c1ccccc1OCCO)CCO, the z-score was -0.721. In the case of CC(C)OC(=O)C=C1C[C@@H](c2ccc(C#N)cc2)O[C@@H](c2ccc(C#N)cc2)O1, the z-score is reported as -0.868. Molecule CC(C)(C)N1CC=CC23O[C@@H]4C=CCCOC(=O)C4[C@H]2C(=O)N(CCCCCO)[C@@H]3C1=O (stereo partly drawn) has a z-score of 0.519.
